From PMC12820563, “FoxP3 forms a head-to-head dimer in vivo and stabilizes its multimerization on adjacent microsatellites”
The full ranking holds about 16,000 sequences; the median of “rpm ratio (pull-down/input)” is about 0.94, and the highest 2% start at about 1.7. The sample holds the highest values, similar sequences and a random draw of the others, so the mix is not that of the screen.

Target: T1, MBP-FoxP1dN (Mus musculus, UniProt P58462 326-579)
T1 sequence: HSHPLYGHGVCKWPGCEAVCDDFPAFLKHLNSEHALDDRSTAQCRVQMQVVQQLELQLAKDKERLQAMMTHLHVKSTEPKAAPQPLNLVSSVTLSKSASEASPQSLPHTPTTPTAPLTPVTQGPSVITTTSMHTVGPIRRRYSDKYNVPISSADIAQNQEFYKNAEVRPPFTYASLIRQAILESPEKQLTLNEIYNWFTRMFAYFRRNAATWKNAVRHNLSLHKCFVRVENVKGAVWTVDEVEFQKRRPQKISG
Experiment: PD-seq (MBP pull-down with sequencing); 20 mM Tris-HCl pH 7.5, 100 mM NaCl, 1.5 mM MgCl2, 0.4 uM protein, 0.1 uM dsDNA library, 30 min, room temperature, amylose pull-down; high values mean tight binding
Conditions: protein: recombinant; tags: His6-MBP; chain copies: 2; dsDNA, one strand shown
How it was run: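 Mouse FoxP3 or FoxP1 fragment lacking the N-terminus, His6-MBP-tagged and expressed in E. coli, was incubated at 0.4 µM with 0.1 µM Klenow-filled degenerate double-stranded DNA library for 30 min at room temperature in Tris pH 7.5 buffer with NaCl and MgCl2. Complexes captured on amylose resin were washed three times and their DNA sequenced on Illumina. Binding is reads-per-million enrichment of pull-down over input, replicates pooled.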

Sequence	binding signal
GATGATTGTTCTCCCAGCTGATGAATTTTTTGTTTCGAGTAAACAAATTTTCCTAATCTTTCTGTTCAAGCGCCATCTAC	1.13 RPM ratio (pull-down/input)
GATGATTGTTCTCCCAGCTGATGAATTTGTTGCTTCGAGTAAACAAATTTTCCTAATCTTTCTGTTCAAGCGCCATCTAC	1.54 RPM ratio (pull-down/input)
GATGATTGTTCTCCCAGCTGATGAATTATGATTATCGAGTAAACAAATTTTCCTAATCTTTCTGTTCAAGCGCCATCTAC	1.51 RPM ratio (pull-down/input)
GATGATTGTTCTCCCAGCTGATGAATTTCAGCTGTCGAGTAAACAAATTTTCCTAATCTTTCTGTTCAAGCGCCATCTAC	0.889 RPM ratio (pull-down/input)
GATGATTGTTCTCCCAGCTGATGAATTAAAGGTTTCGAGTAAACAAATTTTCCTAATCTTTCTGTTCAAGCGCCATCTAC	0.867 RPM ratio (pull-down/input)
GATGATTGTTCTCCCAGCTGATGAATTCCCTCCATCGAGTAAACAAATTTTCCTAATCTTTCTGTTCAAGCGCCATCTAC	0.855 RPM ratio (pull-down/input)
GATGATTGTTCTCCCAGCTGATGAATTTGATCCATCGAGTAAACAAATTTTCCTAATCTTTCTGTTCAAGCGCCATCTAC	0.928 RPM ratio (pull-down/input)
GATGATTGTTCTCCCAGCTGATGAATTGTTTTCATCGAGTAAACAAATTTTCCTAATCTTTCTGTTCAAGCGCCATCTAC	1.96 RPM ratio (pull-down/input)
GATGATTGTTCTCCCAGCTGATGAATTCGTATTTTCGAGTAAACAAATTTTCCTAATCTTTCTGTTCAAGCGCCATCTAC	1.67 RPM ratio (pull-down/input)
GATGATTGTTCTCCCAGCTGATGAATTTTTCTTGTCGAGTAAACAAATTTTCCTAATCTTTCTGTTCAAGCGCCATCTAC	1.1 RPM ratio (pull-down/input)
GATGATTGTTCTCCCAGCTGATGAATTCGTTGTATCGAGTAAACAAATTTTCCTAATCTTTCTGTTCAAGCGCCATCTAC	1.3 RPM ratio (pull-down/input)
GATGATTGTTCTCCCAGCTGATGAATTACGGCCTTCGAGTAAACAAATTTTCCTAATCTTTCTGTTCAAGCGCCATCTAC	0.977 RPM ratio (pull-down/input)
GATGATTGTTCTCCCAGCTGATGAATTTGTTTGTTCGAGTAAACAAATTTTCCTAATCTTTCTGTTCAAGCGCCATCTAC	2.73 RPM ratio (pull-down/input)
GATGATTGTTCTCCCAGCTGATGAATTTGGTTTATCGAGTAAACAAATTTTCCTAATCTTTCTGTTCAAGCGCCATCTAC	1.32 RPM ratio (pull-down/input)
GATGATTGTTCTCCCAGCTGATGAATTATGTCGCTCGAGTAAACAAATTTTCCTAATCTTTCTGTTCAAGCGCCATCTAC	1.01 RPM ratio (pull-down/input)
GATGATTGTTCTCCCAGCTGATGAATTTTCATATTCGAGTAAACAAATTTTCCTAATCTTTCTGTTCAAGCGCCATCTAC	1.06 RPM ratio (pull-down/input)
GATGATTGTTCTCCCAGCTGATGAATTGGTGTTGTCGAGTAAACAAATTTTCCTAATCTTTCTGTTCAAGCGCCATCTAC	2.78 RPM ratio (pull-down/input)

Sequence	binding signal
GATGATTGTTCTCCCAGCTGATGAATTGTTTTAGTCGAGTAAACAAATTTTCCTAATCTTTCTGTTCAAGCGCCATCTAC	1.44 RPM ratio (pull-down/input)
GATGATTGTTCTCCCAGCTGATGAATTCGTTCAATCGAGTAAACAAATTTTCCTAATCTTTCTGTTCAAGCGCCATCTAC	0.909 RPM ratio (pull-down/input)
GATGATTGTTCTCCCAGCTGATGAATTGATTTATTCGAGTAAACAAATTTTCCTAATCTTTCTGTTCAAGCGCCATCTAC	1.27 RPM ratio (pull-down/input)
GATGATTGTTCTCCCAGCTGATGAATTTTATTACTCGAGTAAACAAATTTTCCTAATCTTTCTGTTCAAGCGCCATCTAC	1.01 RPM ratio (pull-down/input)
GATGATTGTTCTCCCAGCTGATGAATTCTTGTTATCGAGTAAACAAATTTTCCTAATCTTTCTGTTCAAGCGCCATCTAC	2.09 RPM ratio (pull-down/input)
GATGATTGTTCTCCCAGCTGATGAATTCACCGGTTCGAGTAAACAAATTTTCCTAATCTTTCTGTTCAAGCGCCATCTAC	0.877 RPM ratio (pull-down/input)
GATGATTGTTCTCCCAGCTGATGAATTACCAAAATCGAGTAAACAAATTTTCCTAATCTTTCTGTTCAAGCGCCATCTAC	1.3 RPM ratio (pull-down/input)
GATGATTGTTCTCCCAGCTGATGAATTATTTCCTTCGAGTAAACAAATTTTCCTAATCTTTCTGTTCAAGCGCCATCTAC	1.04 RPM ratio (pull-down/input)
GATGATTGTTCTCCCAGCTGATGAATTCATGTTATCGAGTAAACAAATTTTCCTAATCTTTCTGTTCAAGCGCCATCTAC	1.78 RPM ratio (pull-down/input)
GATGATTGTTCTCCCAGCTGATGAATTTTGCTATTCGAGTAAACAAATTTTCCTAATCTTTCTGTTCAAGCGCCATCTAC	1.32 RPM ratio (pull-down/input)
GATGATTGTTCTCCCAGCTGATGAATTGTATATATCGAGTAAACAAATTTTCCTAATCTTTCTGTTCAAGCGCCATCTAC	1.6 RPM ratio (pull-down/input)
GATGATTGTTCTCCCAGCTGATGAATTTATATTATCGAGTAAACAAATTTTCCTAATCTTTCTGTTCAAGCGCCATCTAC	2.04 RPM ratio (pull-down/input)
GATGATTGTTCTCCCAGCTGATGAATTCGGTAGATCGAGTAAACAAATTTTCCTAATCTTTCTGTTCAAGCGCCATCTAC	0.874 RPM ratio (pull-down/input)
GATGATTGTTCTCCCAGCTGATGAATTTGGGTAATCGAGTAAACAAATTTTCCTAATCTTTCTGTTCAAGCGCCATCTAC	1.27 RPM ratio (pull-down/input)
GATGATTGTTCTCCCAGCTGATGAATTTTTGTTCTCGAGTAAACAAATTTTCCTAATCTTTCTGTTCAAGCGCCATCTAC	0.963 RPM ratio (pull-down/input)
GATGATTGTTCTCCCAGCTGATGAATTCCCCAGGTCGAGTAAACAAATTTTCCTAATCTTTCTGTTCAAGCGCCATCTAC	0.743 RPM ratio (pull-down/input)
GATGATTGTTCTCCCAGCTGATGAATTCGGACCGTCGAGTAAACAAATTTTCCTAATCTTTCTGTTCAAGCGCCATCTAC	0.773 RPM ratio (pull-down/input)
